Source: PubChem BioAssay AID624161 (National Center for Advancing Translational Sciences (NCATS), 2012)
The list shows a part of the results. Results filed as inconclusive are left out. Activity calls are given as the source filed them. The call rests on the fitted dose curve; in most records, active means well fitted inhibition curve with a large enough effect; inconclusive means small, poorly fitted or top-dose-only effect; inactive means no such curve, though single readings can be large or run the other way.

The compounds below were run against Histone-lysine N-methyltransferase 2A (Homo sapiens) (UniProt Q03164) (assay: qHTS Fluorescence Polarization (FP) Assay for Inhibitors of MLL CXXC domain - DNA interaction: Texas Red FP). Conditions: MLL CXXC-DNA binding; series mostly up to 345 µM.
Description: The MLL (Mixed Lineage Luekemia) gene is involved in chromosomal translocation that results in either acute lymphoid leukemia (ALL) or acute myeloid leukemia (AML). Chromasomal translocation of MLL gene is responsible for the fusion of N-terminal MLL to more than 60 different partner genes in frame. Many of the MLL partner genes contain transcription activation domains or function as transcriptional activators. Despite the heterogeneity of fusion partners, the N-terminus of MLL fusion proteins always consists of the N-terminal menin binding motif and the CXXC domain. The MLL-CXXC domain specifically recognizes unmethylated CpG sequences of the HOX-A gene. Disruption of the MLL-CXXC and HOX-A gene interaction leads to down regulation of HOX-A gene expression and may potentially reverse leukemogenesis. We have miniaturized and optimized an in-vitro assay to screen for inhibitors of the MLL-CXXC domain and HOX-A DNA interaction, which could have utility in MLL fusion leukemias.
This is a hit validation assay that tests this hits identified in the primary screen in this secondary screen, using a Texas Red FP as a read-out.
NIH Molecular Libraries Probe Production Network [MLPCN]
NIH Chemical Genomics Center [NCGC]
PI Name: John Bushweller, University of Virgina
The affinity purified MLL-CXXC domain, unlabeled HOX-A9 DNA strand, Texas Red (FLSN) labeled HOX-A9 DNA strand were kindly supplied by the laboratory of Dr. John Bushweller, University of Virginia. All reagents were stored in single use aliquots at -80C.
Assay buffer: 50 mM TRIS-HCl pH 7.5, 50 mM NaCl, 1 mM DTT. Add 0.05% BSA prior to reaction setup.
1.Dispense 1 ul of a 7 uM MLL-CXXC solution prepared in assay buffer into column 1-48.
2.Transfer 23 nl of compounds and unlabeled HOX-A9 per well.
3.Incubate for 5 minutes at ambient.
4.Dispense 1ul of a 50 nM TR-HOX-A9 solution prepared in assay buffer into columns 1-48
5.Centrifuge for 30 seconds at 1000 RPM.
6.Incubate for 30 minutes at ambient.
7.Read using the Envision reader fluorescent polarization protocol.
Further: nearly all actives have a fitted effect of over 75% in size.
Potency means the concentration at half of the fitted maximal effect.

Chain of Histone-lysine N-methyltransferase 2A (Homo sapiens) (Q03164 whole entry, looked up, the tested form may be a part): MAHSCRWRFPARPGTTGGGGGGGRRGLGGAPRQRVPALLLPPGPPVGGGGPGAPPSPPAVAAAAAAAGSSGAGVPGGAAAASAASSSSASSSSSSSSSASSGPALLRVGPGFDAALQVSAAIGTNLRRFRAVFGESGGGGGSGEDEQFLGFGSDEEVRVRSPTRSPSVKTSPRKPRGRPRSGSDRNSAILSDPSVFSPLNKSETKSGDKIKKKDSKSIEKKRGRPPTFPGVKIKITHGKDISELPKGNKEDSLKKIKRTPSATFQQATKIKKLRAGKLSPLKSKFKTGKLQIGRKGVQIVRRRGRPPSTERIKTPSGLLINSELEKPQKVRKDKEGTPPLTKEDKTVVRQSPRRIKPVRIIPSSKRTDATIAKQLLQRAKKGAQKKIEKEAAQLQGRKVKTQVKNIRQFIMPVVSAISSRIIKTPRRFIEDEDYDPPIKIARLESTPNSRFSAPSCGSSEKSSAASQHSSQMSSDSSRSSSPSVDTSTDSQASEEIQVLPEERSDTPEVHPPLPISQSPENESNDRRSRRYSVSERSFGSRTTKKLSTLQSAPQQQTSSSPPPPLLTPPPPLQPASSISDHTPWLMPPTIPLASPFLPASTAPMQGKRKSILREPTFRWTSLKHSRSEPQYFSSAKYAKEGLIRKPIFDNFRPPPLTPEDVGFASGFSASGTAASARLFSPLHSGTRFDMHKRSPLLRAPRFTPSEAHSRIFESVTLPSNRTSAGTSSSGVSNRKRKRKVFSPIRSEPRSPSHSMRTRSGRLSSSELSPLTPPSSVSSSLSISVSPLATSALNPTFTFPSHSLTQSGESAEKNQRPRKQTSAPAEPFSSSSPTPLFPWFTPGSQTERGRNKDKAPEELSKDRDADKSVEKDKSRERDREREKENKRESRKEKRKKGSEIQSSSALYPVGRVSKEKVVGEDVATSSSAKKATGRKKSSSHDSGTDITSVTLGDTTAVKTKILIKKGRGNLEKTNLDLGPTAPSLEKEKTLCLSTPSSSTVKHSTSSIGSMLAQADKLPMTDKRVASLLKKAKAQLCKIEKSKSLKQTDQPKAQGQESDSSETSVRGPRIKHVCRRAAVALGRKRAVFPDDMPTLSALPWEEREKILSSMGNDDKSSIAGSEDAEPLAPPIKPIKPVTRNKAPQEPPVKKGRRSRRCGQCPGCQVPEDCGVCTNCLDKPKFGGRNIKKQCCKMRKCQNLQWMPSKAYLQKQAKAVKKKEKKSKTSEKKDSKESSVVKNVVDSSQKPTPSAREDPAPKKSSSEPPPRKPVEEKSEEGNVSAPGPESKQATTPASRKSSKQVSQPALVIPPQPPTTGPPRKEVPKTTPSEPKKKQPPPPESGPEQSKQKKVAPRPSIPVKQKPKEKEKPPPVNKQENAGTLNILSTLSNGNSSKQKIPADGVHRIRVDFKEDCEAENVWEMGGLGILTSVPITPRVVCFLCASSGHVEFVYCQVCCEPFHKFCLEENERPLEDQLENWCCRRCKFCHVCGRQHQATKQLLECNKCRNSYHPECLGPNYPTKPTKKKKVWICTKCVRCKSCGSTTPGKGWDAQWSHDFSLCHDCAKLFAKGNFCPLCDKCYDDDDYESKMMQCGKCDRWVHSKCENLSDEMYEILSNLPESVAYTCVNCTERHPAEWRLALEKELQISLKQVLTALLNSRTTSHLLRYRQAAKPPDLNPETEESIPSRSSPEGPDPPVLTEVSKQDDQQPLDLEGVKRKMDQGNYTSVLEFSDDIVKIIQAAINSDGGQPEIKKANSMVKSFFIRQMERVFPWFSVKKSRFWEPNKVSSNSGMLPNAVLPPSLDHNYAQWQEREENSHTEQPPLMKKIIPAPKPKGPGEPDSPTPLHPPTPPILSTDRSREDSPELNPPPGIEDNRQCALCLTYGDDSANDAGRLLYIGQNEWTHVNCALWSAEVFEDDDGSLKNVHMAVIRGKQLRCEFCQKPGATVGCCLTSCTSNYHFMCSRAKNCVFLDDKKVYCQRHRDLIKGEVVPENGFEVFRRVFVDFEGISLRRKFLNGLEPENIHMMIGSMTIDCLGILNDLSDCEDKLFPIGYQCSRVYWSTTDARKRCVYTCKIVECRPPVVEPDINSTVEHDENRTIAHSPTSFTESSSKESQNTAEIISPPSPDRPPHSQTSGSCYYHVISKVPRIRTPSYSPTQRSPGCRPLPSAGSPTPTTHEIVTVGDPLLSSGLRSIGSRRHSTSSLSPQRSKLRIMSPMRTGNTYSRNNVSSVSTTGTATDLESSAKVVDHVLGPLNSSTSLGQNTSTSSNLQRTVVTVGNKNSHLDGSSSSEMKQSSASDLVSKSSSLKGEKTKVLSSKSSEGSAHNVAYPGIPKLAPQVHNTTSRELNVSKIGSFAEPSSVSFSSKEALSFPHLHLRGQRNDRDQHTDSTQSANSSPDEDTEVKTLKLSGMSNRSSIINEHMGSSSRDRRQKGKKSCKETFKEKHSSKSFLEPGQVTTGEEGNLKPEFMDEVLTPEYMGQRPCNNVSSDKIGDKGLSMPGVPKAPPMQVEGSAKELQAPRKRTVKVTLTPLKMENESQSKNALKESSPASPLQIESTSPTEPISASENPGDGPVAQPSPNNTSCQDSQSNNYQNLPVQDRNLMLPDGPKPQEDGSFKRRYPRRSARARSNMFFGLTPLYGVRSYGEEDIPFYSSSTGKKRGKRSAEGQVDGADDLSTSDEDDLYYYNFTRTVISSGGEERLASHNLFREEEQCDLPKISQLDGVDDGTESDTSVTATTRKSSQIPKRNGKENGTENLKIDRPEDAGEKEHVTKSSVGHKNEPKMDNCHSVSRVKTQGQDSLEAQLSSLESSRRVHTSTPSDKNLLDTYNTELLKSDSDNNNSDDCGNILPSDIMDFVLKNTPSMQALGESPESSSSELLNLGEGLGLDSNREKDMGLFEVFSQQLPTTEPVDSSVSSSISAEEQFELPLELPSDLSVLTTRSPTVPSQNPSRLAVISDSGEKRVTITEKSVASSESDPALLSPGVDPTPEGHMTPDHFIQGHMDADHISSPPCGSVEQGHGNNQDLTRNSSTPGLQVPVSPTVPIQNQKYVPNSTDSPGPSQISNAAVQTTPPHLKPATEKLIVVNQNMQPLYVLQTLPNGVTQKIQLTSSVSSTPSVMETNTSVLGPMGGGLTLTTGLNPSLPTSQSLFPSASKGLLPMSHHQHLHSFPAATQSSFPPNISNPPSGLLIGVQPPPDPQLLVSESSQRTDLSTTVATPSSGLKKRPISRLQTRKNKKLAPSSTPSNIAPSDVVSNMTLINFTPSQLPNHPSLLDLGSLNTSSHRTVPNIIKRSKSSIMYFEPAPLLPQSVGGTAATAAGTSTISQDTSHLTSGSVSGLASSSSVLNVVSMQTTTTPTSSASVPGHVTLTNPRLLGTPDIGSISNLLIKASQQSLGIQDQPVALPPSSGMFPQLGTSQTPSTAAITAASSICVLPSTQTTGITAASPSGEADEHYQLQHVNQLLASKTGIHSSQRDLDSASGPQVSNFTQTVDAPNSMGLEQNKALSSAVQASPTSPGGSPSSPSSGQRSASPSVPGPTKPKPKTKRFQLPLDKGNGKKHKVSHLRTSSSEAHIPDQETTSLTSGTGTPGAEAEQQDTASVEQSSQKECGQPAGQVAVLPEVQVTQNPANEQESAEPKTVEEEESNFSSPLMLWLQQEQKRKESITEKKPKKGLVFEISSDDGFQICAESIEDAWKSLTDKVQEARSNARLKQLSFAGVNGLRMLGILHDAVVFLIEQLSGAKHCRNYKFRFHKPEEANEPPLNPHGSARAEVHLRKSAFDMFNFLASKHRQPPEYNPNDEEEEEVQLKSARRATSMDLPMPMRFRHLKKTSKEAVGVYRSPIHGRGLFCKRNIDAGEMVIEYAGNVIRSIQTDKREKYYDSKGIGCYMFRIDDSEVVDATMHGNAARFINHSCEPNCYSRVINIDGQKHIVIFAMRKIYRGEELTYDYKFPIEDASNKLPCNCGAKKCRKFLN

Row | Compound | Potency
1 | CCOC(=O)/C(N=Nc1cc(C(=O)O)cc(C(=O)O)c1)=C(\O)CCl | 142 µM (active)
2 | O=C1NN(c2ccccc2)C(=O)/C1=C/c1ccc(-c2cccc(C(=O)O)c2)o1 | 126 µM (active)
3 | COc1cc(/C=C2/C(=O)NN(c3ccc(F)cc3)C2=O)cc([N+](=O)[O-])c1O | 126 µM (active)
4 | COc1ccc(S(=O)(=O)/N=C2\C=C(NS(=O)(=O)c3ccccc3)C(=O)c3ccccc32)cc1 | inactive
5 | COc1ccc(-c2onc3ccc(C(C)=O)cc23)cc1 | inactive
